Screening results (PubChem BioAssay)
Shown are actives, neighbours in structure and some others; about 6.8% of the full set was active somewhere.
T cruzi growth-1: blocks T. cruzi growth in NIH3T3 culture; inhibition, % at 8.34 µM; actives 5.9% (n = 77,000); T. cruzi beta-gal in NIH3T3, GalScreen luminescence, 90 h;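 active = mean inhibition above about 93%, with at least 55% of replicates each passing it, limit read from the data, passing the limit was not always enough; inconclusive = only one of those two conditions holds; inactive = neither condition holds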
C diff growth: inhibitors of Clostridium difficile growth; actives 0.25% (n = 86,000); growth activity, negative = inhibition, % at 16 µg/mL (by protocol); Clostridium difficile clinical isolate growth, OD600, 24 h; hits give low values; AID 1259249;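 active = mean growth activity at or below -80% and every replicate also at or below -80%; inconclusive = mean at or below -80% but some replicate above -80%; inactive = mean growth activity above -80%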;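 also: 0% = DMSO wells and -100% = levofloxacin 16 µg/mL wells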
Pf Dd2 inh: P. falciparum Dd2 growth inhibition | activity change, % at 10 µM | SYBR Green, 72 h; hits give low values | actives 2.3% (n = 94,000) | AID 1159554; in the data active = activity change below about -80%; inconclusive = no clear call, values can overlap the other calls
T cruzi growth-2: blocks T. cruzi growth in NIH3T3 host cells | shares compounds with T cruzi growth-1 | T. cruzi beta-gal in NIH3T3, GalScreen luminescence, 90 h | inhibition, % at 8.35 µM | actives 72% (n = 5,600) | AID 651739;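 active = mean replicate inhibition above about 95% and at least 55% of replicates individually reaching it, limit read from the data; inconclusive = only one of the two criteria is met; inactive = neither criterion is met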
T cruzi growth-3: Trypanosoma cruzi proliferation inhibition. shares compounds with T cruzi growth-1. actives 21% (n = 5,600). T. cruzi beta-gal in NIH3T3, GalScreen luminescence, 90 h. inhibition, % at 2.09 µM;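 active = mean inhibition above about 95%, with at least 55% of replicates also reaching it, limit read from the data; inconclusive = meets just one of the two conditions; inactive = meets neither condition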;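 also: plate controls were neutral control median for no effect and positive control median for full effect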
NIH3T3 tox: cytotoxicity in mouse NIH/3T3 fibroblasts; AID 651742; cytotoxicity (signal decrease), % at 8.35 µM; NIH/3T3 viability, CellTiter-Glo ATP luminescence, 90 h; shares compounds with T cruzi growth-1; actives 14% (n = 5,600);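 active = mean signal decrease across replicates above about 35% based on untreated-well scatter, with enough replicates individually passing, limit read from the data; inconclusive = no rule stated though some were filed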;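 also: 0% = median of neutral control wells and 100% = median of positive control wells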
3T3 cytotox 2: cytotoxicity in mouse NIH/3T3 fibroblasts. shares compounds with T cruzi growth-1. NIH/3T3 viability, CellTiter-Glo ATP luminescence, 90 h. inhibition, % at 24.9 µM. actives 56% (n = 5,600). AID 651744;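 active = mean loss of cell viability signal at or above a set limit, and enough replicates individually reaching it; inconclusive = meets only the mean limit or only the replicate share; inactive = meets neither condition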;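 also: 0% = median of neutral control wells and 100% = median of positive control wells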
Active calls of the source: *; ? = inconclusive; . = no result shown.

SMILES | T cruzi growth-1 | C diff growth | Pf Dd2 inh | T cruzi growth-2 | T cruzi growth-3 | NIH3T3 tox | 3T3 cytotox 2
Cc1ccc(S(=O)(=O)N[C@@H]2CC[C@@H](CC(=O)N3CCC(Cc4ccccc4)CC3)O[C@@H]2CO)cc1 | 111.1* | 0.6 | -15.5 | 109.5* | 36.7 | -32.7 | 34.7*
C[C@H]1CN([C@@H](C)CO)S(=O)(=O)c2ccc(C#CCN(C)C)cc2O[C@@H]1CN(C)Cc1ccc2c(c1)OCO2 | 106.9* | 3.5 | -37.2 | 107.0* | 88.1 | 29.1 | 105.5*
C[C@@H]1CN([C@H](C)CO)C(=O)c2c(c3ccccc3n2C)-c2ccccc2CO[C@@H]1CN(C)S(=O)(=O)c1ccsc1 | 52.0 | -3.1 | -5.3 | . | . | . | .
COCC#Cc1ccc([C@H]2[C@@H](CO)N3CCCCN(Cc4ccncc4)C[C@H]23)cc1 | 108.5* | -0.4 | 13.6 | 105.6* | 74.1 | 16.9 | 29.9
C[C@H]1CN([C@@H](C)CO)C(=O)c2c(c3ccccc3n2C)-c2ccccc2CO[C@H]1CN(C)Cc1ccc(Cl)c(Cl)c1 | . | 9.0 | -77.3 | . | . | . | .
CC(C)CC#Cc1ccc([C@H]2[C@@H](CO)N3C(=O)CN(C(=O)NC4CCCCC4)C[C@H]23)cc1 | . | -11.3 | -39.0 | . | . | . | .
COc1ccc(-c2ccc([C@H]3[C@@H](CO)N(C(=O)C4CC4)[C@H]3C#N)cc2)cc1 | 43.0 | 6.1 | 60.0 | . | . | . | .
Cc1ccccc1S(=O)(=O)N1C[C@H](O)COC[C@@H]2O[C@@H](CC(=O)NCCc3ccccc3)CC[C@H]21 | 50.3 | 13.6 | -14.4 | . | . | . | .
C[C@@H]1CN([C@@H](C)CO)C(=O)c2cc(NC(=O)Nc3ccc(C(F)(F)F)cc3)ccc2O[C@@H](C)CCCCO[C@@H]1CN(C)C(=O)C1CCCCC1 | 102.3 | 5.5 | -77.8 | . | . | . | .
C[C@H](CO)N1C[C@H](C)[C@H](CN(C)C(=O)c2cccc(F)c2)Oc2ncc(/C=C/c3ccccc3)cc2C1=O | 106.7* | -2.3 | -70.3 | 106.6* | 46.4 | 27.1 | 66.6*
Cc1ccc(S(=O)(=O)N(C)C[C@H]2Oc3cc(-c4cccc(F)c4)ccc3S(=O)(=O)N([C@@H](C)CO)C[C@H]2C)cc1 | 118.8* | 4.9 | 6.0 | 102.9* | ? | -16.0 | 48.6*
C[C@H](CO)N1C[C@H](C)[C@H](CN(C)Cc2ccncc2)Oc2cc(C3=CCCC3)ccc2S1(=O)=O | 107.9* | 0.3 | -29.0 | 96.9* | 88.4 | 20.6 | 43.5*
C[C@H]1CN([C@@H](C)CO)S(=O)(=O)c2ccc(C3=CCCCC3)cc2O[C@H]1CN(C)S(C)(=O)=O | 63.9 | -0.3 | 19.8 | . | . | . | .
O=S(=O)(c1ccccc1)N1CC[C@H]2[C@H](CO)Nc3ccc(C#Cc4ccccc4F)cc3[C@H]21 | . | -0.4 | -18.8 | . | . | . | .
COc1ccc(CNC(=O)c2cc3c(c(-c4cccc(-c5ccc(C#N)cc5)c4)n2)[C@H](CCO)N([S@@](=O)C(C)(C)C)C3)cc1 | ? | . | -69.3 | 103.2* | 92.8 | 19.1 | 29.5*
CO[C@H]1CN(C)C(=O)c2cc(NS(=O)(=O)CC(F)(F)F)ccc2OC[C@@H](C)N(Cc2ccccn2)C[C@@H]1C | 42.3 | . | 8.3 | . | . | . | .
C[C@H](CO)N1C[C@H](C)[C@H](CN(C)C(=O)Nc2ccc3c(c2)OCO3)OCCCC[C@H](C)Oc2ccc(NS(=O)(=O)c3cn(C)cn3)cc2C1=O | 23.1 | 0.8 | 33.6 | . | . | . | .
Cc1ccc(S(=O)(=O)N(C)C[C@@H]2OCCCC[C@H](C)Oc3ccc(NS(=O)(=O)c4ccc(Cl)cc4)cc3C(=O)N([C@H](C)CO)C[C@H]2C)cc1 | 91.4 | 2.3 | -50.3 | . | . | . | .
C[C@H](CO)N1C[C@H](C)[C@H](CN(C)C(=O)Nc2ccc3c(c2)OCO3)Oc2cc(C3=CCCC3)ccc2S1(=O)=O | 70.1 | -2.6 | -70.1 | . | . | . | .
O=C(C[C@@H]1CC[C@@H](NC(=O)Nc2ccc(F)cc2)[C@H](CO)O1)NCc1cccc(F)c1 | . | 2.2 | . | . | . | . | .
O=C(C[C@@H]1CC[C@@H](NC(=O)C2CC2)[C@H](CO)O1)Nc1nccs1 | . | 8.9 | 3.8 | . | . | . | .
